In the supplement of paper PMC10849652:
About 7,900 targets were measured; listed, in parts, are those with a hit and a random draw of the rest. About 0.6% of all pairs of compound and target were hits.

Legend:
Assay in all cases: log2 fold change, soluble protein after heating vs DMSO (PISA); higher = thermal stabilisation; K562 cells, 10 uM, 30 min; active = over 0.2 and 3.5 SD of the protein, either way, in both replicates (recomputed)
[1] = compound: C1=CC=C(C=C1)[C@H](COC2=CC3=C(C=C2)NC(=O)N3)NC(=O)C4=CC=CN(C4=O)CC5=CC(=C(C=C5)F)F
In short: (§1)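 Aliquots of K562 cells (2×10^6 cells/mL) treated with 10 μM compound for 30 min were heated for 3 min over 48°C-58°C. After pooling and extraction in PBS with 0.5% NP-40 at 4°C, soluble protein from a 21,000xg, 90 min spin was quantified by TMTpro 16plex LC-MS/MS with channel sums equalised. Thermal stability is expressed against control samples, from duplicates, as a log2 fold change.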

[2] = compound: CC1=C(SC2=C1C(=N[C@H](C3=NN=C(N32)C)CC(=O)N)C4=CC=C(C=C4)Cl)C
In short: as §1

[3] = compound: CC1=C2C(=CC=C1)N=C(N(C2=O)C3=CC=CC=C3C)CN4C=NC5=C(N=CN=C54)N
In short: as §1

[4] = compound: Cc1sc2c(c1C)C(c1ccc(Cl)cc1)=N[C@@H](CC(=O)OC(C)(C)C)c1nnc(C)n1-2
In short: as §1

[5] = compound: c1ccc([C@@H]2C[C@H]2NC2CCNCC2)cc1
In short: as §1

Measured: log2 fold change

FRA10AC1 isoform 3 (UniProt Q70Z53)
Chain of UniProt Q70Z53 (Q70Z53 whole entry, looked up): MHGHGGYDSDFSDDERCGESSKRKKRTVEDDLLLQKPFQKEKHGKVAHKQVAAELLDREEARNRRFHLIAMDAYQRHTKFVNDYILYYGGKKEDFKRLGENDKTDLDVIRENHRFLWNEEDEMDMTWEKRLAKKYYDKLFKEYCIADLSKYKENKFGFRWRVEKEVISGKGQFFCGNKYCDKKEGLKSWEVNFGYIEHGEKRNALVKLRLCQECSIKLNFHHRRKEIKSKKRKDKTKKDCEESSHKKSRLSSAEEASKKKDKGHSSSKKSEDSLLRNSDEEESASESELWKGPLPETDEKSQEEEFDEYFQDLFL
inactive: [1] -0.03 | [2] 0.005 | [3] 0.055 | [4] 0.069 | [5] 0.073

FBXO7 (UniProt Q9Y3I1)
Chain of UniProt Q9Y3I1 (Q9Y3I1 whole entry, looked up): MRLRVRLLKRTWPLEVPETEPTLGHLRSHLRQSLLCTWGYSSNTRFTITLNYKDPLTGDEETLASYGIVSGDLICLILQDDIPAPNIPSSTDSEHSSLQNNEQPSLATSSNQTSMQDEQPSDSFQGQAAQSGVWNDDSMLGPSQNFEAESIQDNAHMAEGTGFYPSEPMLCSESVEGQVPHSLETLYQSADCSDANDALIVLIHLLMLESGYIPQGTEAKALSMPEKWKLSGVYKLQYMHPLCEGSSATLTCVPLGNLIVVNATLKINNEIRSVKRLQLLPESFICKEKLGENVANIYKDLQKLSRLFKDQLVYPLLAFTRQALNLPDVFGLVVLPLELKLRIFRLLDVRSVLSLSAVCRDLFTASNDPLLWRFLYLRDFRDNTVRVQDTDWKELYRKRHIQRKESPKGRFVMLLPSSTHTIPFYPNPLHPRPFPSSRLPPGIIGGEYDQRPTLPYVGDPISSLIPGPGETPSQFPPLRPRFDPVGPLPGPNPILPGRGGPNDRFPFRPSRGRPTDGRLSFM
inactive: [1] -0.002 | [2] 0.033 | [3] 0.045 | [4] -0.033 | [5] 0.024

GALC (UniProt P54803)
Chain of UniProt P54803 (P54803 whole entry, looked up): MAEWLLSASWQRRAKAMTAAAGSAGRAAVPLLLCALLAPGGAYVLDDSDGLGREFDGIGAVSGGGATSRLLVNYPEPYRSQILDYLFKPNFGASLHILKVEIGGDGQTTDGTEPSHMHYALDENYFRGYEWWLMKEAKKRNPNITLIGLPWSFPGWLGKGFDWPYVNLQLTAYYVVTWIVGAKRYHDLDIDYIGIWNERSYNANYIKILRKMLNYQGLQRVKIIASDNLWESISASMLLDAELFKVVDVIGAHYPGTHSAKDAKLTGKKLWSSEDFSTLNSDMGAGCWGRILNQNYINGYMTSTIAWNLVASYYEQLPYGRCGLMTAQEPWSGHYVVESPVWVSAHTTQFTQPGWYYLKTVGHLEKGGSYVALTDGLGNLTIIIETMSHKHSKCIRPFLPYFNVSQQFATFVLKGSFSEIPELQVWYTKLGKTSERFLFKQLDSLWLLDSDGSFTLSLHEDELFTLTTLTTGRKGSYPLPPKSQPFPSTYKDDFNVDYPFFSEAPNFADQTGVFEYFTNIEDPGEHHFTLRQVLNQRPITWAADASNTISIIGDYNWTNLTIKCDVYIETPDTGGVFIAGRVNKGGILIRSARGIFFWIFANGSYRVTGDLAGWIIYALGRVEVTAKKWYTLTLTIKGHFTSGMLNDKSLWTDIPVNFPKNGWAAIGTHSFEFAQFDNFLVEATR
inactive: [1] 0.046 | [2] 0.055 | [3] 0.055 | [4] -0.043 | [5] 0.006

HBZ, A0A494C057
inactive: [1] -0.047

HMGN2 (UniProt P05204)
inactive: [1] -0.099 | [2] -0.056 | [3] -0.033 | [4] 0.021 | [5] 0.07

HSPA2 (UniProt P54652)
Chain of UniProt P54652 (P54652 whole entry, looked up): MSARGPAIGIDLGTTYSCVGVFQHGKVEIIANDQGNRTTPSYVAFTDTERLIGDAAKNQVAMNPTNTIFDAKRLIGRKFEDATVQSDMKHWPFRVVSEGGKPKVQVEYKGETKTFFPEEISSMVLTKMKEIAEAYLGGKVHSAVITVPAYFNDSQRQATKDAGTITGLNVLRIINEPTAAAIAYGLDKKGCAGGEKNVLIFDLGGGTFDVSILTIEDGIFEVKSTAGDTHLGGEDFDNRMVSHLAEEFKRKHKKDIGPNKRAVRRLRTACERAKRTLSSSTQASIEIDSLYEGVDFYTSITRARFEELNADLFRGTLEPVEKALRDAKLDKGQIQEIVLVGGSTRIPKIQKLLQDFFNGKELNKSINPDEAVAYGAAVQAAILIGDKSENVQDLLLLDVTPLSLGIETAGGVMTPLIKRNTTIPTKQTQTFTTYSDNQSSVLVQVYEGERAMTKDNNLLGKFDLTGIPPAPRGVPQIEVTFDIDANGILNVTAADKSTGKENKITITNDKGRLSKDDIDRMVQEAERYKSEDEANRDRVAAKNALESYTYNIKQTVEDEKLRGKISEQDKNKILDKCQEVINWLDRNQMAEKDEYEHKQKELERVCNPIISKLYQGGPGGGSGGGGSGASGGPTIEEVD
inactive: [1] 0.003

GCSH (UniProt P23434)
Chain of UniProt P23434 (P23434 whole entry, looked up): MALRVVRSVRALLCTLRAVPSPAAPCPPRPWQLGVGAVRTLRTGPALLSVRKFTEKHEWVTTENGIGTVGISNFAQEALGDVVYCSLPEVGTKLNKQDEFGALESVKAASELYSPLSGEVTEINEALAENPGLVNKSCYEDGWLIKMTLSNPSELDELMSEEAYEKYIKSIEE
inactive: [1] 0.029 | [2] -0.004 | [3] -0.043 | [4] 0 | [5] 0.043

HNRNPH2 (UniProt P55795)
Chain of UniProt P55795 (P55795 whole entry, looked up): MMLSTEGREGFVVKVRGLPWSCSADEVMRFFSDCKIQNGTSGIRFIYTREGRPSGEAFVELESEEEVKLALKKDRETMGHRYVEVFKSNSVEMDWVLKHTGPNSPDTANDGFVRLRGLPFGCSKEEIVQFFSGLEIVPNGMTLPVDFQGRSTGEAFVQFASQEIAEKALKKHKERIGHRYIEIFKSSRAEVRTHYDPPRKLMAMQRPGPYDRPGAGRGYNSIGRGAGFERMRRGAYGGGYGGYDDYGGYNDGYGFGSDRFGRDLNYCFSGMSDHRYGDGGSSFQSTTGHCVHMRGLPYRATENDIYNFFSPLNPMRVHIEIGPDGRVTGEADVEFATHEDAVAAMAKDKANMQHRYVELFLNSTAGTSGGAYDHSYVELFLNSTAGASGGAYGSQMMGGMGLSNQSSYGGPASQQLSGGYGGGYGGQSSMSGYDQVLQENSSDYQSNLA
inactive: [1] -0.096 | [2] -0.037 | [3] 0.097 | [4] -0.035 | [5] -0.003

GBA2 (UniProt Q9HCG7)
Chain of UniProt Q9HCG7 (Q9HCG7 whole entry, looked up): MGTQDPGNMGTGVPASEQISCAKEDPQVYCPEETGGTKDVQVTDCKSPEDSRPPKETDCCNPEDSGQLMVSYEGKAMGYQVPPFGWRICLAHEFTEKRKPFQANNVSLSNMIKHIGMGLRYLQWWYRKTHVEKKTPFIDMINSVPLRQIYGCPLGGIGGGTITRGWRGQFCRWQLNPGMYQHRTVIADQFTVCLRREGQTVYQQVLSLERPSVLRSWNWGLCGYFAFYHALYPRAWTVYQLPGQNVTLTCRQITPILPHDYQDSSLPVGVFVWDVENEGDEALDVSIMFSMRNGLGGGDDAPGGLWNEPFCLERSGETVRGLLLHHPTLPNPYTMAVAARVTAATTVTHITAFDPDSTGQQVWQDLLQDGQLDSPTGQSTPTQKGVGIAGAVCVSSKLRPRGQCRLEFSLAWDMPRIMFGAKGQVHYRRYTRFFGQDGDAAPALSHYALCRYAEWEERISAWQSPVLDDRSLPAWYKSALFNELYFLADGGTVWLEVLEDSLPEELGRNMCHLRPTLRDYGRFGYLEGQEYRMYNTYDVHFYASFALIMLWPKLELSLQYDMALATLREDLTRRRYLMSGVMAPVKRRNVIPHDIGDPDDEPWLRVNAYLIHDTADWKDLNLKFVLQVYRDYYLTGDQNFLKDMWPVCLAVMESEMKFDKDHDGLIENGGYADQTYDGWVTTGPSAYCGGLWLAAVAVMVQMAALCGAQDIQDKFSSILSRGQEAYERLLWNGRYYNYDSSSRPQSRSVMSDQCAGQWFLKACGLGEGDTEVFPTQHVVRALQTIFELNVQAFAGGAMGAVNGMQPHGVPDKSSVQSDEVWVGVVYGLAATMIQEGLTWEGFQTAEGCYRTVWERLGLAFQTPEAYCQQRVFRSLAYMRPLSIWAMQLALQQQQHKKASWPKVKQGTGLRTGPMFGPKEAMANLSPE
inactive: [1] 0.099 | [2] 0.012 | [3] 0.017 | [4] 0.034 | [5] 0.023

FBXO42 (UniProt Q6P3S6)
Chain of UniProt Q6P3S6 (Q6P3S6 whole entry, looked up): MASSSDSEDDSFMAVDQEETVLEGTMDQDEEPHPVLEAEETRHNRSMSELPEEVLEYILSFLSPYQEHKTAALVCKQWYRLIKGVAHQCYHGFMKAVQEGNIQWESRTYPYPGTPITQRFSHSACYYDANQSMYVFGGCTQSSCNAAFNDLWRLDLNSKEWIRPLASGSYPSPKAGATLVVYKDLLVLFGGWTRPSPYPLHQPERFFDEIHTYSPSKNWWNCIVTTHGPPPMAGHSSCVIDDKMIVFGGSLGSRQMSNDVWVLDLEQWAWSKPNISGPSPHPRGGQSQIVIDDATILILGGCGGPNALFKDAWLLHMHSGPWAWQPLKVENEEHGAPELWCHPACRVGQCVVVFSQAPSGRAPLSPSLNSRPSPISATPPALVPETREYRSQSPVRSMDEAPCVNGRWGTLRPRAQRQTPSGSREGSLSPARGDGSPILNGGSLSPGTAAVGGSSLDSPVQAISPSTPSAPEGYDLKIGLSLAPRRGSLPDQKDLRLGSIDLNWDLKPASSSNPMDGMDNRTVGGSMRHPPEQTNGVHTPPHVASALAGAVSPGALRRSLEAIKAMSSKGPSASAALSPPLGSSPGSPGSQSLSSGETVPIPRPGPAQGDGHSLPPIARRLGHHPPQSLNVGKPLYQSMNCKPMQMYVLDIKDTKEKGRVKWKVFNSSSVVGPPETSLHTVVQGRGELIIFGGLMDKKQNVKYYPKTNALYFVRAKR
inactive: [1] -0.022 | [2] 0.017 | [3] 0.094 | [4] 0.141 | [5] 0.077
